{"source": "PubChem BioAssay (NCATS)", "note": "Results filed as inconclusive are left out. Calls of active or inactive are those of the source. The call rests on the fitted dose curve; in most records, active means well fitted inhibition curve with a large enough effect; inconclusive means small, poorly fitted or top-dose-only effect; inactive means flat fitted curve, though single readings scatter. On the % scale 0 is the no-effect control and ±100 the full control effect.", "data": [{"biological_target": "Calcium and integrin-binding protein 1 (Homo sapiens) (UniProt Q99828)", "sequence (Q99828 whole entry, looked up)": "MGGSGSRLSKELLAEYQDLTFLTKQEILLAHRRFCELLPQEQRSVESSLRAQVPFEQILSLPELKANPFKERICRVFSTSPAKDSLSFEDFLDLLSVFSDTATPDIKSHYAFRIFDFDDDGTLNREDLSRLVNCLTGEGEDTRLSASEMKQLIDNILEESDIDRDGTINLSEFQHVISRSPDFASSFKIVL", "assay": "Primary qHTS for Identification of Calcium Integrin Binding Protein 1 (CIB1) Competitor (AID 1508620);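 further: GST tagged CIB1 binding a fluorescein labelled alphaIIb integrin peptide tracer; top concentration of the series differs between compounds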", "details": "CIB1-GST / FITC-alphaIIb peptide fluorescence polarization; series mostly up to 114 µM; activity change, negative = inhibition: at the top concentration", "in_short": "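Fluorescence polarization competition: CIB1-GST (1 uM final) preincubated with compound 15 min at room temperature, then FITC-labeled alphaIIb peptide (100 nM final) added for another 15 min. Polarization read at Ex 480/Em 540.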", "values": [{"smiles": "O=C(CSc1nnc(-c2cccc(S(=O)(=O)N3CCCC3)c2)n1-c1ccccc1)Nc1ccc(F)cc1", "activity change, negative = inhibition": "-0.658% (inactive)"}, {"smiles": "Cc1ccc(OCCn2c(CCNC(=O)c3cccc(Cl)c3)nc3ccccc32)cc1", "activity change, negative = inhibition": "1.18% (inactive)"}, {"smiles": "O=C1CCc2cc(S(=O)(=O)Nc3ccccc3F)ccc2N1", "activity change, negative = inhibition": "-1.24% (inactive)"}, {"smiles": "O=[S+]([O-])(Nc1ccccc1)c1ccc(NCc2cccc(C(F)(F)F)c2F)cc1", "activity change, negative = inhibition": "-3.91% (inactive)"}, {"smiles": "CN(C)c1ccccc1-c1csc(N2CCC(C(N)=O)CC2)n1", "activity change, negative = inhibition": "-0.412% (inactive)"}, {"smiles": "O=C(Cc1ccc(Cl)c(Cl)c1)Nc1ccc([S+](=O)([O-])Nc2ccccn2)cc1", "activity change, negative = inhibition": "-11.4% (inactive)"}, {"smiles": "O=C(c1ccccc1)N(C(=O)c1ccccc1)c1ncnc2c1C(c1ccccc1)c1c(ccc3ccccc13)O2", "note": "(stereo not given)", "activity change, negative = inhibition": "1.59% (inactive)"}, {"smiles": "Cc1ccc(N2CCC(CNc3nc(-c4ccccc4C(C)C)ncc3C)CC2)cn1", "activity change, negative = inhibition": "0.371% (inactive)"}, {"smiles": "O=C(O)c1ccc2c(c1)C(=O)N([C@H](Cc1c[nH]c3ccccc13)C(=O)O)C2=O", "activity change, negative = inhibition": "-0.105% (inactive)"}, {"smiles": "COc1cccc(C2c3c(ncn(-c4ccc(-c5ccccc5)cc4)c3=N)Oc3ccc4ccccc4c32)c1", "note": "(stereo not given)", "activity change, negative = inhibition": "10.8% (inactive)"}, {"smiles": "O=C(O)c1ccc(O)c2ncc(N3CC(N4CCOCC4)C3)cc12", "activity change, negative = inhibition": "-9.04% (inactive)"}, {"smiles": "Cc1cc(C)nc(NC(=S)N2CCN(c3ccc(C(F)(F)F)cc3[N+](=O)[O-])CC2)c1", "activity change, negative = inhibition": "-13% (inactive)"}, {"smiles": "O=C(/C=C/c1ccccc1)Nc1cccc(S(=O)(=O)Nc2ccccc2F)c1", "Potency": "inactive"}, {"smiles": "Cc1ccnc(NC(=S)NC2CCCN(c3cccc(C(F)(F)F)c3)C2)c1", "note": "(stereo not given)", "activity change, negative = inhibition": "2.44% (inactive)"}, {"smiles": "N#Cc1nc(Nc2cccc(C(F)(F)F)c2)nc(NC2CCCC2)n1", "activity change, negative = inhibition": "3.98% (inactive)"}, {"smiles": "N#CN1CCC(NC(=O)c2ccc(F)cc2)CC1", "activity change, negative = inhibition": "-2.65% (inactive)"}, {"smiles": "CN(C)c1ccc(C2N=C(Nc3nc4ccccc4o3)NC3=C2C(=O)CCC3)cc1", "note": "(stereo not given)", "activity change, negative = inhibition": "-9.09% (inactive)"}, {"smiles": "CCNC(=O)c1ccc(-c2ccc3ncnc(NCC(C)(C)C)c3c2)o1", "activity change, negative = inhibition": "-8.62% (inactive)"}, {"smiles": "Cc1cc(C)nc(NC(=S)N2CCN(c3cc(Cl)cc(Cl)n3)CC2)c1", "activity change, negative = inhibition": "-1.49% (inactive)"}, {"smiles": "Fc1ccc(-c2ccc(Nc3nc(-c4ccncc4)nc4ccccc34)cc2F)c(Cl)c1", "activity change, negative = inhibition": "4.46% (inactive)"}, {"smiles": "Cc1cc(C)n2ncc(C(=O)Nc3ccccc3)c2n1", "activity change, negative = inhibition": "-2.33% (inactive)"}, {"smiles": "O=S(=O)(c1ccc2c(c1)OCCO2)N1CCN(S(=O)(=O)c2ccc3nc(Cl)c(Cl)nc3c2)CC1", "activity change, negative = inhibition": "-7.19% (inactive)"}, {"smiles": "Cc1nc2ccccn2c1P(=O)(c1ccccc1)c1ccccc1", "activity change, negative = inhibition": "4.61% (inactive)"}, {"smiles": "N#Cc1cccc(NS(=O)(=O)c2ccc3c(c2)CCC(=O)N3)c1", "activity change, negative = inhibition": "2.15% (inactive)"}, {"smiles": "CC(C)c1ccccc1-c1ncc(N(C)C)c(NCc2ccc(-c3cccnc3)cc2)n1", "activity change, negative = inhibition": "0.002% (inactive)"}, {"smiles": "Cc1scc2c1C(=O)NS2(=O)=O", "activity change, negative = inhibition": "3.13% (inactive)"}, {"smiles": "Cc1cc(NC(=O)Nc2nnc(-c3cccnc3)s2)ccc1Br", "activity change, negative = inhibition": "3.98% (inactive)"}, {"smiles": "Cc1ccccc1S(=O)(=O)N1CCN(S(=O)(=O)c2ccc3c(c2)OCCO3)CC1", "activity change, negative = inhibition": "-3.54% (inactive)"}, {"smiles": "COc1ccc(-c2nnc3n2N=C(c2cccc(OC)c2)CS3)cc1", "activity change, negative = inhibition": "0.504% (inactive)"}, {"smiles": "O=C(NC1CCCc2c1cnn2-c1ccc(F)cc1F)c1cccc(=O)[nH]1", "note": "(stereo not given)", "activity change, negative = inhibition": "-0.0994% (inactive)"}, {"smiles": "CC(=O)NC(c1cccs1)c1cc(F)c2cccnc2c1O", "note": "(stereo not given)", "activity change, negative = inhibition": "-16.3% (inactive)"}, {"smiles": "Cc1cc2c(s1)c1cnn(Cc3ccc(F)c(F)c3)c(=O)c1n2C", "activity change, negative = inhibition": "3.79% (inactive)"}, {"smiles": "FC(F)(F)c1ccccc1-c1nc(NCc2ccc(Cl)cc2)c2ccccc2n1", "activity change, negative = inhibition": "0.567% (inactive)"}, {"smiles": "Cc1cccc(-n2cnc3cc(C(=O)N4CCCC(C)(C)C4)ccc32)c1", "activity change, negative = inhibition": "-0.693% (inactive)"}, {"smiles": "NC(=O)C1CCN(c2nc(-c3ccccc3F)cs2)CC1", "activity change, negative = inhibition": "-0.328% (inactive)"}, {"smiles": "Cc1sc(NC(=O)Cc2ccc3c(c2)OCO3)nc1-c1ccc2c(c1)CCN2C(=O)C1CCCCC1", "activity change, negative = inhibition": "3.84% (inactive)"}, {"smiles": "Cc1cc(C)nc(NC(=S)N2CCN(c3ccc4ccccc4c3)CC2)c1", "activity change, negative = inhibition": "-13.3% (inactive)"}, {"smiles": "O=C(Nc1ccc(-n2cncn2)c(F)c1)Nc1nnc(-c2ccncc2)s1", "activity change, negative = inhibition": "4.45% (inactive)"}, {"smiles": "NC(=O)C1CCN(c2nc(-c3cccc(Cl)c3)cs2)CC1", "activity change, negative = inhibition": "1.55% (inactive)"}, {"smiles": "O=c1c2ccccc2nc2sc(NCc3ccc([S+](=O)([O-])c4ccccc4)cc3)nn12", "activity change, negative = inhibition": "13% (inactive)"}]}]}
